# Test results reported in PubChem BioAssay (NCATS).
# Results filed as inconclusive are left out. The source made the active and inactive calls. Unless noted, calls come from the whole dose curve; as a rule, active = well fitted inhibition curve with a large enough effect; inconclusive = small, poorly fitted or top-dose-only effect; inactive = flat fitted curve, though single readings scatter.
# How the values were obtained:
# [1] = qHTS drug screen for cell cycle checkpoint inhibitors in PARPi-resistant BRCA-mutant ovarian cancer cell lines. (AID 1963452; calls by dose curve); settings: PEO1/OlaR viability, CellTiter-Glo luminescence, 96 h, stronger effect = lower value
# Outline: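 PEO1, PEO4 and PEO1/OlaR ovarian cancer cells, 600 per well, exposed 96 h at 37C to a dilution series. Viability read by CellTiter-Glo luminescence, normalized to DMSO and empty wells; activity summarized as Z-AUC.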
# [2] = qHTS profiling for inhibitors of Plasmodium falciparum proliferation (AID 504749); note: nearly all actives have a fitted effect of over 60% in size; note: potency is the fitted concentration of half-maximal effect;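 for activity, negative = inhibition: 0% = DMSO vehicle and full inhibition = artemisinin control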; settings: P. falciparum in erythrocytes, SYBR Green DNA, 72 h
# Outline: (§1)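 Infected RBCs, 0.3% parasitemia/2.5% Hct final; cpd 72 h, 37 C, 5% CO2; lysis buffer with saponin/triton/SYBR Green I, o/n RT dark; FI 485/535; norm. to artemisinin (0.29 uM) and DMSO.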
# 3D7 = experiment: as above; settings: P. falciparum in erythrocytes, SYBR Green DNA, 72 h; series mostly up to 28.7 µM
# Outline: as §1
# 7G8 = experiment: as above; settings: P. falciparum in erythrocytes, SYBR Green DNA, 72 h; series mostly up to 28.7 µM
# Outline: as §1
# AA1029 = experiment: as above; settings: P. falciparum in erythrocytes, SYBR Green DNA, 72 h; series mostly up to 28.7 µM
# Outline: as §1
# AS120 = experiment: as above; settings: P. falciparum in erythrocytes, SYBR Green DNA, 72 h; series mostly up to 28.7 µM
# Outline: as §1
# ATS189 = experiment: as above; settings: P. falciparum in erythrocytes, SYBR Green DNA, 72 h; series mostly up to 28.7 µM
# Outline: as §1
# ATS95 = experiment: as above; settings: P. falciparum in erythrocytes, SYBR Green DNA, 72 h; series mostly up to 28.7 µM
# Outline: as §1
# C2A = experiment: as above; settings: P. falciparum in erythrocytes, SYBR Green DNA, 72 h; series mostly up to 28.7 µM
# Outline: as §1
# CP185 = experiment: as above; settings: P. falciparum in erythrocytes, SYBR Green DNA, 72 h; series mostly up to 28.7 µM
# Outline: as §1
# CP192 = experiment: as above; settings: P. falciparum in erythrocytes, SYBR Green DNA, 72 h; series mostly up to 28.7 µM
# Outline: as §1
# CP194 = experiment: as above; settings: P. falciparum in erythrocytes, SYBR Green DNA, 72 h; series mostly up to 28.7 µM
# Outline: as §1
# CP191 = experiment: as above; settings: P. falciparum in erythrocytes, SYBR Green DNA, 72 h; series mostly up to 28.7 µM
# Outline: as §1
# [3] = qHTS for identification of novel therapeutic agents for treatment of microphthalmiaassociated transcription factor (MiT) renal cell carcinoma (RCC) (AID 1963991; calls by dose curve; note: potency is the fitted concentration of half-maximal effect;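 for z-score: curves scaled with 100% = DMSO viability and 0% = empty wells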); settings: CellTiter-Glo, 48 h; for z-score: stronger effect = lower value
# Outline: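 UOK109/UOK124/UOK145 (TFE3 fusions, three partners); 500 cells/well; MIPE v4.0, 1912 cpds, 11 conc.; 48 h, 37 C; CellTiter-Glo, 15 min RT; lum. Norm.: DMSO 100%, empty 0%.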
# [4] = measured here: PEO1 parental Z-AUC
# [5] = at 12.8 µM (top of the series), parasite line A
# [6] = at 28.7 µM (top of the series), parasite line B
# [7] = TFE3-RCC UOK109 viability, measured here: UOK109 Z-AUC
# [8] = TFE3-RCC viability, measured here: UOK124 Z-AUC
# [9] = TFE3-RCC viability, measured here: UOK145 Z-AUC
# [10] = at 28.7 µM (top of the series), parasite line A
smiles,measurement,setting,value
Cc1oncc1C(=O)Nc1ccc(C(F)(F)F)cc1,Z-AUC,[1],0.594 (inactive)
same,Z-AUC,[1]; [4],0.454
same,Z-AUC,[1]; measured here: PEO4 Z-AUC,0.504
same,"activity, negative = inhibition",[2]; [5],-4.31% (inactive)
same,"activity, negative = inhibition","[2]; at 12.8 µM (top of the series), parasite line B",9.52% (inactive)
same,Potency,3D7,inactive
same,Potency,7G8,3.55 µM (active)
same,Potency,AA1029,inactive
same,Potency,AS120,inactive
same,Potency,ATS189,inactive
same,Potency,ATS95,inactive
same,Potency,C2A,inactive
same,Potency,CP185,inactive
same,Potency,CP192,inactive
same,Potency,CP194,inactive
CCOC(=O)N1CCC(=C2c3ccc(Cl)cc3CCc3cccnc32)CC1,"activity, negative = inhibition",[2]; [6],-13.3% (inactive)
same,Potency,[2]; parasite line A,12.6 µM (active)
same,Potency,7G8,2.24 µM (active)
same,Potency,AS120,1.78 µM (active)
same,Potency,ATS189,inactive
same,Potency,C2A,inactive
CC(C)C[C@H](NC(=O)[C@@H](O)[C@H](N)Cc1ccccc1)C(=O)O,Z-AUC,[1],0.8 (inactive)
same,Z-AUC,[1]; [4],0.368
same,Z-AUC,[1]; measured here: PEO4 Z-AUC,0.252
same,Potency,[2]; parasite line A,2.51 µM (active)
same,Potency,[2]; parasite line B,5.62 µM (active)
same,Potency,3D7,2.51 µM (active)
same,Potency,7G8,4.47 µM (active)
same,Potency,AA1029,5.62 µM (active)
same,Potency,AS120,6.31 µM (active)
same,Potency,ATS189,8.91 µM (active)
same,Potency,ATS95,7.94 µM (active)
same,Potency,C2A,3.98 µM (active)
same,Potency,CP185,11.2 µM (active)
same,Potency,CP191,5.01 µM (active)
same,Potency,CP194,6.75 µM (active)
Cc1ccccc1C(C(=O)NC1CCCC1)N(C(=O)Cn1cnc2ccccc21)c1cccc(F)c1 (configuration not stated),z-score,[3]; [7],0.51
same,z-score,[3]; [8],0.839
same,z-score,[3]; [9],0.533
Oc1ccc(C2CNCCc3c2cc(O)c(O)c3Cl)cc1 (configuration not stated),z-score,[3]; [7],0.257
same,z-score,[3]; [8],0.218
same,z-score,[3]; [9],0.231
same,Potency,3D7,inactive
same,Potency,AA1029,inactive
same,Potency,AS120,inactive
same,Potency,ATS189,inactive
same,Potency,ATS95,inactive
same,Potency,C2A,inactive
same,Potency,CP185,inactive
same,Potency,CP191,inactive
same,Potency,CP192,inactive
same,Potency,CP194,inactive
O=C(C1CC1)N1CC[C@@H](Cn2c(-c3ccc(-c4ccc5occc5c4)cc3)nc3cnccc32)C1,z-score,[3]; [7],0.57
same,z-score,[3]; [8],0.377
same,z-score,[3]; [9],0.609
Cc1cc2c(C(C)C)c(O)c(O)c(C=O)c2c(O)c1-c1c(C)cc2c(C(C)C)c(O)c(O)c(C=O)c2c1O,Z-AUC,[1],1.05 (inactive)
same,Z-AUC,[1]; [4],0.604
same,Z-AUC,[1]; measured here: PEO4 Z-AUC,0.413
same,Potency,7G8,8.91 µM (active)
same,Potency,AS120,8.91 µM (active)
Nc1nc2ccc(OC(F)(F)F)cc2s1,Z-AUC,[1],-0.346 (inactive)
same,Z-AUC,[1]; [4],-0.387
same,Z-AUC,[1]; measured here: PEO4 Z-AUC,0.245
same,Potency,3D7,inactive
same,Potency,7G8,inactive
same,Potency,AA1029,inactive
same,Potency,AS120,inactive
same,Potency,ATS95,inactive
same,Potency,C2A,inactive
same,Potency,CP185,inactive
same,Potency,CP192,inactive
same,Potency,CP194,inactive
C[C@]12CC[C@H](O)CC1=CC[C@@H]1[C@H]2CC[C@]2(C)C(c3cccnc3)=CC[C@H]12,z-score,[3]; [7],0.87
same,z-score,[3]; [8],0.84
same,z-score,[3]; [9],0.924
CN1CCN(CCCN2c3ccccc3Sc3ccc(C(F)(F)F)cc32)CC1,Z-AUC,[1],0.668 (inactive)
same,Z-AUC,[1]; [4],0.224
same,Z-AUC,[1]; measured here: PEO4 Z-AUC,0.215
same,Potency,[2]; parasite line A,2.24 µM (active)
same,Potency,[2]; parasite line B,2 µM (active)
same,Potency,7G8,7.94 µM (active)
same,Potency,AA1029,3.16 µM (active)
same,Potency,AS120,3.16 µM (active)
same,Potency,ATS189,3.98 µM (active)
same,Potency,ATS95,12.6 µM (active)
same,Potency,C2A,7.94 µM (active)
same,Potency,CP191,10 µM (active)
CC(C)NCC(O)COc1ccc(COCCOC(C)C)cc1 (configuration not stated),"activity, negative = inhibition",[2]; [10],1.04% (inactive)
same,"activity, negative = inhibition",[2]; [6],5.04% (inactive)
same,Potency,3D7,inactive
same,Potency,7G8,inactive
same,Potency,AA1029,inactive
same,Potency,AS120,inactive
same,Potency,ATS189,inactive
same,Potency,ATS95,inactive
same,Potency,C2A,inactive
same,Potency,CP185,inactive
same,Potency,CP191,inactive
same,Potency,CP192,inactive
same,Potency,CP194,inactive
Cn1cnc([N+](=O)[O-])c1Sc1ncnc2nc[nH]c12,Z-AUC,[1],-0.621 (inactive)
same,Z-AUC,[1]; [4],-1.27
same,Z-AUC,[1]; measured here: PEO4 Z-AUC,-1.41
same,Potency,3D7,inactive
same,Potency,AA1029,inactive
same,Potency,AS120,inactive
same,Potency,ATS95,inactive
same,Potency,CP192,inactive
Clc1ccc(Nc2nnc(Cc3ccncc3)c3ccccc23)cc1,Z-AUC,[1],0.341 (inactive)
same,Z-AUC,[1]; [4],0.338
same,Z-AUC,[1]; measured here: PEO4 Z-AUC,0.325
same,"activity, negative = inhibition",[2]; [10],-16.8% (inactive)
same,"activity, negative = inhibition",[2]; [6],-13.7% (inactive)
same,Potency,3D7,inactive
same,Potency,7G8,10 µM (active)
same,Potency,ATS189,inactive
same,Potency,ATS95,inactive
same,Potency,C2A,inactive
same,Potency,CP185,inactive
same,Potency,CP192,inactive
same,Potency,CP194,inactive
CCOc1cc(C=C2C(=O)N(c3ccccc3)N=C2C)cc(Cl)c1OCC(=O)OC,z-score,[3]; [7],0.66
same,z-score,[3]; [8],0.208
same,z-score,[3]; [9],0.267
Cc1ccc(N(CC2=NCCN2)c2cccc(O)c2)cc1,Z-AUC,[1],1.67 (inactive)
same,Z-AUC,[1]; [4],1.44
same,Z-AUC,[1]; measured here: PEO4 Z-AUC,1.79
same,"activity, negative = inhibition",[2]; [10],-3.3% (inactive)
same,"activity, negative = inhibition",[2]; [6],-5.03% (inactive)
same,Potency,3D7,inactive
same,Potency,7G8,inactive
same,Potency,AA1029,inactive
same,Potency,AS120,inactive
same,Potency,ATS189,inactive
same,Potency,ATS95,inactive
same,Potency,C2A,inactive
same,Potency,CP185,inactive
same,Potency,CP191,inactive
same,Potency,CP192,inactive
same,Potency,CP194,inactive
OC(CN1CCC(Cc2ccc(F)cc2)CC1)c1ccc(Cl)cc1 (configuration not stated),z-score,[3]; [7],0.0108
same,z-score,[3]; [8],0.291
same,z-score,[3]; [9],0.245
same,"activity, negative = inhibition",[2]; [10],-26.6% (inactive)
same,Potency,[2]; parasite line B,0.891 µM (active)
same,Potency,3D7,5.01 µM (active)
same,Potency,7G8,0.316 µM (active)
same,Potency,AA1029,1.41 µM (active)
same,Potency,AS120,1.26 µM (active)
same,Potency,ATS189,1.41 µM (active)
same,Potency,ATS95,1.58 µM (active)
same,Potency,C2A,inactive
same,Potency,CP191,inactive
O=C(O)COCCN1CCN(C(c2ccccc2)c2ccc(Cl)cc2)CC1 (configuration not stated),z-score,[3]; [7],0.871
same,z-score,[3]; [8],0.439
same,z-score,[3]; [9],0.674
O=C1CCC(N2C(=O)c3ccccc3C2=O)C(=O)N1 (configuration not stated),Z-AUC,[1],0.908 (inactive)
same,Z-AUC,[1]; [4],0.614
same,Z-AUC,[1]; measured here: PEO4 Z-AUC,0.388
same,"activity, negative = inhibition",[2]; [10],3.13% (inactive)
same,Potency,3D7,inactive
same,Potency,7G8,inactive
same,Potency,AA1029,inactive
same,Potency,AS120,inactive
same,Potency,ATS189,inactive
same,Potency,ATS95,inactive
same,Potency,C2A,inactive
same,Potency,CP185,inactive
same,Potency,CP191,inactive
same,Potency,CP192,inactive
same,Potency,CP194,inactive
CCOc1ccc(Cc2cc([C@@H]3O[C@H](CO)[C@@H](O)[C@H](O)[C@@H]3O)ccc2Cl)cc1,z-score,[3]; [7],0.362
same,z-score,[3]; [8],0.747
same,z-score,[3]; [9],0.623
COc1ccc(-c2ccc3c(N4CCOC[C@H]4C)nc(N4CCOC[C@H]4C)nc3n2)cc1CO,Potency,"[3]; TFE3-RCC UOK109 viability, active = Z-AUC below -0.8 in all three lines",93.5 nM (active)
same,z-score,[3]; [7],-1.8
same,z-score,[3]; [8],-2.87
same,z-score,[3]; [9],-2.13
O=c1n(CCCN2CCN(c3cccc(Cl)c3)CC2)nc2ccccn12,z-score,[3]; [7],-0.148
same,z-score,[3]; [8],0.322
same,z-score,[3]; [9],1.01
same,"activity, negative = inhibition",[2]; [5],-5.98% (inactive)
same,Potency,3D7,inactive
same,Potency,7G8,inactive
same,Potency,AA1029,inactive
same,Potency,AS120,inactive
same,Potency,ATS189,inactive
same,Potency,C2A,inactive
same,Potency,CP185,inactive
same,Potency,CP191,inactive
same,Potency,CP192,inactive
same,Potency,CP194,inactive
CCOC(=O)C1=C[C@@]2(CC)CCCN3CCc4c(n1c1ccccc41)[C@H]32,Potency,CP192,13.5 µM (active)
same,Potency,CP194,13.5 µM (active)
NC(N)=NC(=O)c1nc(Cl)c(N)nc1N,Z-AUC,[1],-0.792 (inactive)
same,Z-AUC,[1]; [4],-0.971
same,Z-AUC,[1]; measured here: PEO4 Z-AUC,-0.392
same,Potency,7G8,2 µM (active)
same,Potency,CP185,inactive
same,Potency,CP191,8.91 µM (active)
same,Potency,CP192,inactive
same,Potency,CP194,inactive
